Shiga inhibitor: Shiga toxin inhibition. inhibition, % at 38.7 µM. Vero cells, Shiga toxin protein synthesis inhibition reporter. AID 2315. actives 9.2% (n = 290,000); in the data active means inhibition mostly above about 28%, no sharp cut-off; inactive means mostly below about 43%; further: 0% is about no effect
NS1 inh: influenza NS1 inhibition; Potency, µM (top dose mostly 46.1 µM), without a hit: at the top dose activity, positive = more growth; actives 0.4% (n = 270,000); further: potency means the concentration at half of the fitted maximal effect; actives are rising curves; nearly all actives have a fitted effect of over 50% in size
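Growth recovery, yeast-based: influenza A NS1 expressed in S. cerevisiae causes slow growth, and suppressors are detected by OD600. The parent strain without NS1 is used as positive control.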
SARS PLpro yeast-1: blocks SARS-CoV papain-like protease in a yeast assay; S. cerevisiae expressing SARS-CoV PLpro, growth rescue; actives 0.19% (n = 330,000); AID 485353; Potency, µM (highest dose often 32.9 µM), without a hit: at the top dose activity, positive = growth rescue, most hits filed as activators; further: potency means the concentration at half of the fitted maximal effect; 0% is about no effect; nearly all actives have a fitted effect of over 55% in size
CHX counter: counter-screen for Shiga toxin inhibitors: cycloheximide protein synthesis inhibition. cell reporter, cycloheximide protein synthesis inhibition counterscreen. max response, %. actives 12% (n = 300,000); in the data active means max response mostly above about 13%, no sharp cut-off; inactive means mostly below about 14%; further: read at 38.3 µM for the half of the compounds with a filed dose; 0% is about no effect
SARS PLpro yeast-2: Validates SARS-CoV PLpro inhibitor hits in yeast | calls only | yeast expressing SARS-CoV PLpro, growth phenotype rescue | actives 19% (n = 1,000) | shares compounds with SARS PLpro yeast-1; call rule not given here
Numbers without * were called inactive; i = inactive; ? = inconclusive; . = not tested or not shown; + = active, no number. A selection: hits, their analogues and other compounds. The true share with any hit is near 12%. Unless noted, the call rests on the fitted dose curve.

SMILES | Shiga inhibitor | NS1 inh | SARS PLpro yeast-1 | CHX counter | SARS PLpro yeast-2
CC(C)(C)C(=O)/C=C/Nc1ccccc1O | 32 | -105% | -25% | 8 | .
Cc1cc(-c2nc3cccnc3s2)ccc1NS(=O)(=O)c1ccc2c(c1)OCCO2 | 29 | ? | -3% | 12 | .
CCOc1ccc(Cl)cc1CSc1n[nH]c(C)n1 | 1 | -8% | -6% | -1 | .
O=C(Nc1ccccn1)c1ccc([N+](=O)[O-])o1 | 65* | -23% | 10µM* | 33* | i
CCOC(=O)N1CCN(C(=O)CCS(=O)(=O)c2cc3c(cc2Cl)NC(=O)CO3)CC1 | -4 | -7% | ? | -2 | i
CC(OC(=O)C1=Cc2ccccc2OC1)C(=O)NC(C)(C)C (centres undefined) | -10 | 6% | 1% | -1 | .
CC(/C=N/Nc1nc(C)cc(C)n1)=C\c1ccc(C(C)C)cc1 | 59* | 8% | 11µM* | 35* | +
O=C(N/N=C/c1cc([N+](=O)[O-])ccc1O)c1cc(-c2ccccc2)nc2ccccc12 | -13 | 7% | . | 6 | +
COc1ccc(-c2cn(CCC(=O)O)c(-c3ccc(Cl)nc3)n2)cc1 | . | . | ? | . | i
O=C(O)CCCCCn1c(SCc2cc(=O)n3ccccc3n2)nc2ccsc2c1=O | -5 | 3% | 19% | -3 | .
CC(Sc1nnc(NCc2ccccc2)s1)C(=O)Nc1ccc2c(c1)C(=O)c1ccccc1C2=O (centres undefined) | 64* | ? | ? | 63* | +
CCC(CC)N1CCN(C(=O)c2cc(OC)c(OC)c(OC)c2)CC1 | -8 | 9% | 2% | 1 | .
COc1ccc(NC(=O)c2cc3c(=O)n4ccccc4nc3n2C)c(OC)c1 | 37 | . | 0% | 15 | .
CCCCC(=O)Nc1ccc(C(=O)Nc2nnc(COC)s2)cc1 | 3 | 9% | 14% | 1 | .
Cc1ccc(N=Nc2ccc(O)c3ncccc23)cc1 | -9 | -14% | 4µM* | -6 | i
CC1(C)SC(=S)N(/N=C/c2cccnc2)C1N(O)C(=O)Nc1ccccc1 (centres undefined) | 23 | -2% | 0% | -3 | .
CCOc1ccc(NC(=S)NC23CC4CC(CC(C4)C2)C3)cc1 | 7 | 9% | -4% | 1 | .
O=C1CC[C@@]2(O)[C@H]3Cc4ccc(O)c5c4[C@@]2(CCN3CC2CC2)[C@H]1O5 | -13 | 1% | ? | -2 | i
Cc1ccc(CN(C)C(=O)C2CCC(=O)N(CCc3ccccc3)C2)o1 (centres undefined) | 31* | 14% | ? | 20* | i
Cc1ccc(SCCCCN2C(=O)NC(C)(C)C2=O)cc1 | -1 | -5% | ? | 13 | i
CCO[C@@H]1OC(C(=O)N2CCCCCCC2)=C[C@H](c2cn(C(C)=O)c3ccccc23)[C@H]1CCCO | -18 | 0% | 1% | 1 | .
CCOC(=O)C(Cc1ccccc1)C(=O)Nc1cccc(C)c1 (centres undefined) | 22 | -18% | 22µM* | 15 | i
CC(C)C(=O)NC(c1cccc([N+](=O)[O-])c1)c1ccc2cccnc2c1O (centres undefined) | -2 | . | 3.2µM* | 2 | i
Cc1ccc(NC(=O)c2ccc3nc[nH]c3c2)nc1 | -17 | 6% | 3% | -5 | .
Cc1cccc(N(CC(=O)N2CCCCCC2)S(C)(=O)=O)c1 | -6 | -3% | 11% | 0 | .
SMILES | Shiga inhibitor | NS1 inh | SARS PLpro yeast-1 | CHX counter | SARS PLpro yeast-2
CCOC(=O)C1=C2SCC(=O)N2C(N)=C(C#N)C1 | -15 | 11% | ? | -1 | i
CCNC(=O)OCc1cn(-c2ccccc2)nn1 | 30 | . | -1% | 14 | .
O=C(O)[C@@H]1[C@@H]2C[C@@H]2CN1c1ncccc1[N+](=O)[O-] | 9 | -4% | 1% | -1 | .
COC(=O)C1CCN(C(=O)COC(=O)CCc2nc3ccccc3c(=O)[nH]2)CC1 | -31 | 17% | 3% | -3 | .
COc1ccc(NC(=O)c2sc3nc(-c4ccc(OC)cc4)cc(C(F)(F)F)c3c2N)cc1 | -8 | . | . | -5 | .
Cc1ccc(C(NC(=O)C(C)C)c2cc([N+](=O)[O-])c3cccnc3c2O)cc1 (centres undefined) | 1 | 4% | ? | 6 | ?
COc1ccc(OCC(O)CNS(=O)(=O)c2cccc(Cl)c2)cc1 (centres undefined) | -5 | -1% | 0% | -1 | .
CN(Cc1ccccn1)C(=O)c1ccc2nc(Cc3cccc(Cl)c3)oc2c1 | -19 | -9% | -6% | 13 | .
COc1ccc(S(=O)(=O)N2CCOCC2)cc1NC(=O)c1cc2c(s1)CCCC2 | 14 | 21% | 8% | 7 | .
Cc1ccc(S(=O)(=O)N(C)C)cc1NC(=S)N1CCc2ccccc21 | -10 | 1% | 2% | -2 | .
CC(=O)Nc1ccc(S(=O)(=O)NCC(=O)OCC(=O)NC(=O)c2cccn2C)cc1 | 3 | 2% | 1% | -1 | .
COc1ccccc1NC(=O)C1(C)Cc2ccccc2C(=O)O1 (centres undefined) | 23 | 4% | 2% | 9 | .

Assay outcomes deposited in PubChem BioAssay by National Center for Advancing Translational Sciences (NCATS).
